Screening data from PubChem BioAssay.
This is a sample that favours compounds with a hit; in the whole collection about 3.4% have one here.
FXN GAA850 act: frataxin GAA850 promoter activation; HEK293 lucGAA850 FXN promoter luciferase reporter, 24 h; percent of 10 µM SAHA response; 360,000 compounds, 0.56% hits; AID 540364; activation, % at 6 µM;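 active = activation above the average of all compounds screened plus 3 SD, cutoff fixed separately per campaign, cut at about 7.5% in these data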
HSP90 refold inh: inhibitors of HSP90 luciferase refolding in rabbit reticulocyte lysate. luciferase refolding luminescence, 3 h. inhibition, % at 5.6 µM. 290,000 compounds, 0.91% hits;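 active = inhibition above the screen-wide mean plus 3 SD, computed separately per campaign, cut at about 16% in these data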;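 note: inhibitors lower the luminescence because luciferase stays unfolded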
PG9 Ab binder: PG9 antibody binding by small molecule | AID 624416 | 360,000 compounds, 0.43% hits | TR-FRET gp120-PG9 antibody binding | inhibition, % at 6.7 µM; in the data active = inhibition above about 8.5%
AI-2 QS mod: modulates the Vibrio harveyi AI-2 quorum sensing system; Vibrio harveyi JMH597 AI-2 luminescence/OD600 ratio, 9 h; hits give low values; strain lacks LuxN and CqsS sensors; 0 = neutral-control median; activity change, % at 7.5 µM; 300,000 compounds, 0.4% hits; in the data active = activity change below about -75%, passing the limit was not always enough;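 note: luminescence divided by OD600 gain over 9 h not by final OD600 alone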
HSF1 inhib: HSF1 inhibition; NIH3T3-HGL HSE-luciferase, MG132-induced, luminescence 8 h; hits give low values; activity change, negative = inhibition, % at 7.5 µM (by protocol); 300,000 compounds, 0.77% hits;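 active = more than half of replicate wells show activity change below -50%, luminescence cut by over half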;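 note: luciferase reports HSF-1 transcriptional activity via heat shock element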
SMARCA2 act: SMARCA2 function activation, primary screen. MG213 cells, MMTV-luciferase reporter, dexamethasone, overnight. activation, % at 9.1 µM. 370,000 compounds, 1% hits; in the data active = activation above about 7.8%
HSP90 inh confirm: HSP90 inhibition, confirmation assay; shares compounds with HSP90 refold inh; rabbit reticulocyte lysate, luciferase refolding luminescence, 3 h; inhibition, % at 5.9 µM; 2,300 compounds, 64% hits; AID 1846; in the data active = inhibition above about 18%
luciferase ctr: blocks native firefly luciferase in HSP90 counter-screen | shares compounds with HSP90 refold inh | purified native firefly luciferase, luminescence | inhibition, % at 5.9 µM | 2,300 compounds, 48% hits | AID 1847;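 active = inhibition above the mean inhibition of all tested sample wells plus 3 SD, cut at about 10% in these data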
Target sequence (P08659 whole entry, looked up): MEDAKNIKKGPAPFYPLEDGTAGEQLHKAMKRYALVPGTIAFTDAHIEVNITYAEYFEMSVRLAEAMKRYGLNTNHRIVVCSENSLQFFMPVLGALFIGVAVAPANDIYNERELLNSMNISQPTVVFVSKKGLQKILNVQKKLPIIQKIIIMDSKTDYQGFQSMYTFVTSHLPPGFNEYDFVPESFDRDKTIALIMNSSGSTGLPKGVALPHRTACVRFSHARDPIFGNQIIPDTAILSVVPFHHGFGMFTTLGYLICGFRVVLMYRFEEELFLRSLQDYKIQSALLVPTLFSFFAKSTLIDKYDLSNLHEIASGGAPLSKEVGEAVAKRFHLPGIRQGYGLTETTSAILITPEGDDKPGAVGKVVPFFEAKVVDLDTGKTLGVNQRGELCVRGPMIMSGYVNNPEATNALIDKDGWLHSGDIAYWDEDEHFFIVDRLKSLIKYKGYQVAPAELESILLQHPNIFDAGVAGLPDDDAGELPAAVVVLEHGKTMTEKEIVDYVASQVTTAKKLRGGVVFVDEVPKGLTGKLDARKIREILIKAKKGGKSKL
Large screens that a line does not name were inactive (follow-up assays come after a bar, where shown).

O=C(O)c1cc(N/N=C/c2ccc(N3CCOCC3)cc2)ccc1Cl	HSP90 refold inh 38.8 | HSP90 inh confirm 82.8 | luciferase ctr 64.7
COc1ccc(-c2nc3ccccc3[nH]2)cc1	HSP90 refold inh 20 | HSP90 inh confirm 47 | luciferase ctr 33
CC(C)(C)c1ccc(/C=C2\SC(=O)N(CCNC(=O)c3cccc(S(=O)(=O)N4CCOCC4)c3)C2=O)cc1	HSP90 refold inh 21, HSF1 inhib -63 (no result: PG9 Ab binder, SMARCA2 act) | HSP90 inh confirm 74 | luciferase ctr 70
CN(CC(=O)Nc1ccccc1Cl)C(=O)COC(=O)c1ccc(Cl)nc1	none (no result: HSP90 refold inh)
Fc1ccc(CSc2nc3ccccc3[nH]2)cc1	none
Nc1cc(=O)[nH]c(SCC(=O)NNC(=O)Cc2ccccc2)n1	HSP90 refold inh 23 | HSP90 inh confirm inactive | luciferase ctr inactive
COc1cc(SC)ccc1C(=O)Nc1ccccn1	HSP90 refold inh 18 | HSP90 inh confirm 47 | luciferase ctr 38
O=C1c2ccccc2/C(=C\c2ccc(Br)nc2)N1c1ccccc1	none (no result: FXN GAA850 act, HSP90 refold inh, AI-2 QS mod, HSF1 inhib)
C=CCN1C(=O)/C(=C\c2ccc(Oc3nc(N4CCOCC4)nc(N4CCOCC4)n3)c(OC)c2)SC1=S	HSP90 refold inh 39 | HSP90 inh confirm inactive | luciferase ctr inactive
Cc1ccc(C(=O)Nc2ncc(C)s2)s1	HSP90 refold inh 29 | HSP90 inh confirm 50 | luciferase ctr 40
O=C(O)c1cc(N/N=C/c2c[nH]c3ccccc23)ccc1Cl	HSP90 refold inh 40.1 | HSP90 inh confirm 37.6 | luciferase ctr inactive
CCCCNC(=O)c1nc(-c2cnc(C)cn2)oc1-c1ccc(Cl)cc1	none (no result: FXN GAA850 act, HSP90 refold inh, AI-2 QS mod, HSF1 inhib)
CCNC(=S)N/N=C/c1ccccc1[N+](=O)[O-]	HSP90 refold inh 20 | HSP90 inh confirm inactive | luciferase ctr inactive
CCOc1ccc(NC(=O)C(C)Sc2nnnn2C)cc1 (stereo unspecified)	none
CCCOc1ccc(/C=N/NC(=S)Nc2ccccc2[N+](=O)[O-])c(O)c1	HSP90 refold inh 75, HSF1 inhib -90 (no result: FXN GAA850 act) | HSP90 inh confirm 75 | luciferase ctr 21
Cc1cccc(C(=O)n2c(=S)nc3cc(C)ccn32)c1	HSP90 refold inh 17.8 | HSP90 inh confirm 57.2 | luciferase ctr 46.9
COc1ccc(CCNC(=O)COc2ncnc3ccccc23)cc1OC	HSP90 refold inh 62 | HSP90 inh confirm inactive | luciferase ctr inactive
CC(C)C[C@@H](CCCc1ccccc1)CCC(=O)N(c1ccccc1)c1ccccc1	none (no result: FXN GAA850 act, HSP90 refold inh, PG9 Ab binder, AI-2 QS mod, HSF1 inhib)
CN(C)[C@H]1CCN(c2ccc3c(c2)O[C@@H]2CCN(C2)S3(=O)=O)C1	none (no result: FXN GAA850 act, HSP90 refold inh, PG9 Ab binder, AI-2 QS mod, HSF1 inhib)
Cc1cc(C)cc(Nc2ncc3c(n2)CCCC3=O)c1	HSP90 refold inh 17 | HSP90 inh confirm 43 | luciferase ctr 23
N/C(=N\OC(=O)COc1ccc2ccccc2c1Br)c1ccccn1	none
COc1cc(SC)ccc1C(=O)Nc1ncc(C)s1	HSP90 refold inh 80 | HSP90 inh confirm 88 | luciferase ctr 85
CCn1c2ccccc2c2cc(NC(=O)COC(=O)c3ccc(F)cc3F)ccc21	none (no result: FXN GAA850 act, HSP90 refold inh, PG9 Ab binder, AI-2 QS mod, HSF1 inhib)
CC1(C)CC(=O)C=C(c2ccc(-c3cnn(Cc4ccccc4)c3)cc2)C1=O	none (no result: HSP90 refold inh, AI-2 QS mod, HSF1 inhib)
Cn1cccc1C(=O)NC(=O)COC(=O)C12CC3CC(CC(O)(C3)C1)C2	HSP90 refold inh 43, HSF1 inhib -61 | HSP90 inh confirm 54 | luciferase ctr 44
CN(C)CCN(Cc1ccccc1)C(c1cc2ccccc2o1)c1nnnn1C(C)(C)C (stereo unspecified)	none (no result: FXN GAA850 act, HSP90 refold inh, AI-2 QS mod, HSF1 inhib)
C#CC(=O)N(c1ccc(OC)cc1OC)C(C(=O)NC1CCCC1)c1cccs1 (stereo unspecified)	none
CCN1CCN(Cc2ccc(NC(=O)c3ccc(C)c(NC(=O)C(=O)c4c[nH]c5ccccc45)c3)cc2C(F)(F)F)CC1	none
COCCNc1c(-c2ccc(OC)c(OC)c2)nc2ccc(Cl)cn12	HSP90 refold inh 20 | HSP90 inh confirm inactive | luciferase ctr inactive
CCOC(=O)N1CCN(C(=O)C[C@@H]2C[C@]3(C(=O)OCC)CCC4=C3N(CCC4)C2=O)CC1	none (no result: FXN GAA850 act, HSP90 refold inh, PG9 Ab binder, AI-2 QS mod, HSF1 inhib)
O=C(NNC(=S)NCc1ccc(Cl)cc1)c1cccnc1	none
COc1ccc(/C=N/NC(=S)Nc2ccccc2[N+](=O)[O-])cc1O	HSP90 refold inh 51 | HSP90 inh confirm 53 | luciferase ctr 11
Cc1ccnc(NC(=O)COc2ccc(Cl)cc2)n1	none
O=C(/C=C/c1cnc2ccccc2n1)NC12CC3CC(CC(C3)C1)C2	HSP90 refold inh 28.0, HSF1 inhib -71.3 | HSP90 inh confirm 43.6 | luciferase ctr 32.0
COc1c(O)ccc(/C=N\NC(=O)c2ccc3c(c2)OCO3)c1[N+](=O)[O-]	none
O=C(N/N=C/c1cccnc1)c1ccc(NC(=O)c2ccc(Cl)cc2)cc1	HSP90 refold inh 19.5 | HSP90 inh confirm inactive | luciferase ctr inactive
COC(=O)C1=C(C)N(Cc2ccccc2C(F)(F)F)C(=NCc2ccc(C(F)(F)F)cc2)NC1c1ccc(C(F)(F)F)cc1 (stereo unspecified)	none (no result: FXN GAA850 act, HSP90 refold inh, AI-2 QS mod, HSF1 inhib)
O=[N+]([O-])c1ccc(OCc2cnc(Cl)s2)cc1	none (no result: AI-2 QS mod, HSF1 inhib)
CC[C@@H](CCCc1ccc(OC)cc1)CCC(=O)N(c1ccccc1)c1ccccc1	none (no result: FXN GAA850 act, HSP90 refold inh, PG9 Ab binder, AI-2 QS mod, HSF1 inhib)
CCOC(=O)c1c(C)c(C#N)c2c3ccccc3ccn12	none
COc1ccc(Cn2ccc3ccc(-c4ccc5ccn(Cc6ccc(C#N)cc6)c5c4)cc32)cc1	none (no result: FXN GAA850 act, HSP90 refold inh, PG9 Ab binder, AI-2 QS mod, HSF1 inhib)
CCOc1ccc(N(CC(=O)N2CCCCCC2)S(=O)(=O)c2ccc(F)cc2)cc1	HSP90 refold inh 35 | HSP90 inh confirm inactive | luciferase ctr inactive
COc1ccc(NC(=O)O/N=C/c2c(C)nn(C(C)(C)C)c2C)cc1	HSP90 refold inh 33, HSF1 inhib -71 | HSP90 inh confirm 51 | luciferase ctr 53
Cc1ncc(C[n+]2csc(CCOC(=O)C34CC5CC(CC(C5)C3)C4)c2C)c(N)n1	HSP90 refold inh 50 | HSP90 inh confirm inactive | luciferase ctr inactive
CCOC(=O)c1cccc(-c2ccc(C=O)o2)c1	none
CCN(CC)C(=O)CC[C@@H]1CC[C@]2(CCCN(Cc3cccs3)C2)O1	none (no result: FXN GAA850 act, HSP90 refold inh, PG9 Ab binder, AI-2 QS mod, HSF1 inhib)
O=C(Nc1ccc(F)cc1)C(c1ccccc1OC(F)(F)F)N1CCN(c2cccc(C(F)(F)F)n2)CC1 (stereo unspecified)	none (no result: FXN GAA850 act, HSP90 refold inh, AI-2 QS mod, HSF1 inhib)
CC(C)(C)S(=O)(=O)N1C[C@H]2CC(=O)C=C2[C@@H]1CCO	none (no result: FXN GAA850 act, HSP90 refold inh, AI-2 QS mod, HSF1 inhib)
CSc1ccc(/C=N/Nc2ccc(Cl)c(C(=O)O)c2)cc1	HSP90 refold inh 33.1, SMARCA2 act 7.9 | HSP90 inh confirm 79.9 | luciferase ctr 54.3
O=C(O)c1cc(N/N=C/c2ccncc2)ccc1Cl	HSP90 refold inh 24.9 | HSP90 inh confirm 61.7 | luciferase ctr 10.4
CC(C)[C@H](NS(=O)(=O)c1ccc(F)cc1F)C(=O)N1CCC[C@H]1C(=O)NCCc1ccccc1Cl	none (no result: FXN GAA850 act, HSP90 refold inh, AI-2 QS mod, HSF1 inhib)
COc1cc2c(cc1NC(=O)CSc1nnc(-c3ccccc3C)n1Cc1ccco1)oc1ccccc12	none (no result: FXN GAA850 act, HSP90 refold inh, PG9 Ab binder, AI-2 QS mod, HSF1 inhib)
